Data published in PubChem BioAssay (NCI).
This is part of a sample that, as a whole, favours compounds with a hit. Of some 83,000 tested, about 20% had one in any assay.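 Results are percent growth after 48 hours of single-concentration exposure. 100 means growth as in untreated cells, lower positive values show inhibition; negative values down to -100 show cell death.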 Activity calls are given as the source filed them. Rule for the calls: active = growth percent below 10; inactive = the rest.

Assays:
Assay in all cases: NCI-60 one-dose screen, 48 h (100 = growth as untreated, 0 = no growth, -100 = all killed)
Settings in all cases: 10 µM
[1] = system: T-47D breast
[2] = system: BT-549 breast
[3] = system: MDA-MB-435 melanoma
[4] = system: SW-620 colon
[5] = system: MCF7 breast
[6] = system: HCT-116 colon
[7] = system: HCC-2998 colon
[8] = system: KM12 colon
[9] = system: MDA-MB-468 breast

Measured: growth

CC(=O)Nc1ccc(-c2cn(-c3cccc(C(=O)Nc4ccc(Cl)c(C(F)(F)F)c4)c3)nn2)cn1
active: [2] -52.7% | [3] -70.6% | [4] -75.5% | [5] -48.3% | [6] -53.9% | [7] -36.1% | [8] -3.58% | [9] -68.5%
inactive: [1] 16.3%

COc1cccc(/C=N/NC(=O)c2ccc3nc(-c4ccc(Cl)cc4)[nH]c3c2)c1O
active: [1] -33.2% | [2] -96.7% | [3] -89.3% | [4] -77.1% | [5] -78.5% | [6] -90.3% | [7] -98% | [8] -85.2% | [9] -96.1%

Cc1nc2c(cnn2-c2ccccc2)c(=O)n1-c1ccc(NC(=O)c2ccc(F)cc2)cc1
inactive: [1] 18% | [2] 46% | [3] 53.8% | [4] 76.5% | [5] 35.8% | [6] 48.3% | [7] 79.9% | [8] 64.1% | [9] 14.5%

CCOC(=O)C(Cc1ccccc1)N1C(=O)/C(=C/N2N=C(c3ccc(OC)cc3)CC2c2ccc3ccccc3c2)SC1=S (configuration not stated)
inactive: [1] 14.6% | [3] 16.3% | [4] 13.4%
active: [2] -6.78% | [5] 0.163% | [6] 7.1% | [7] -92% | [8] 9.78% | [9] -34.1%

O=C1Nc2cc(Cl)ccc2/C1=C/c1cccc(OCc2ccc(Br)cc2F)c1
active: [1] 9.72% | [3] -64.4% | [5] 5.38% | [6] 1.63% | [8] 1.67% | [9] -9.05%
inactive: [2] 10.5% | [4] 19.5% | [7] 26%

CN1CCN(c2ccc(Nc3nc(NCCCNC(=O)c4ccc(F)cc4)c4sccc4n3)cc2)CC1
inactive: [1] 51.5% | [2] 108% | [3] 51.1% | [4] 58.3% | [5] 31% | [6] 33.5% | [7] 66.4% | [8] 53.7% | [9] 59.1%

O=c1cc(-c2ccccc2)oc2cc(OCCCNCc3ccccc3)cc(O)c12
inactive: [2] 46.8%
active: [1] -64.7% | [3] -44.2% | [4] -13.8% | [5] -30% | [6] -68.7% | [7] -95.8% | [8] -38.3% | [9] -59.5%

CCCCSc1nc(Nc2ccc(/C(C)=N/NC(N)=S)cc2)c(C#N)c(-c2ccccc2)n1
inactive: [1] 45.9% | [2] 31.1% | [3] 65.4% | [4] 56.8% | [5] 30.7% | [6] 24.6% | [7] 53.1% | [8] 72.4%
active: [9] -28.4%

O=C(Cn1nc(-c2ccccc2)ccc1=O)NNC(=S)NC1CCCCC1
inactive: [1] 82% | [2] 111% | [3] 110% | [4] 113% | [5] 99.4% | [6] 112% | [7] 114% | [8] 109% | [9] 103%

O=C(N/N=C/c1ccc(B(O)O)o1)c1[nH]c2ccc(Br)cc2c1-c1ccccc1
inactive: [1] 36.4% | [2] 41% | [4] 26.2% | [5] 13.8% | [8] 15.4%
active: [3] -53.2% | [6] 7.23% | [7] 8.58% | [9] -3.94%

O=c1[nH]c2ccccc2cc1CSc1ccc(Nc2nccc(-c3ccc4ccccc4c3)n2)cc1
active: [9] -3.76%
inactive: [1] 86.8% | [2] 48.6% | [3] 69.8% | [4] 32.9% | [5] 19% | [6] 26.2% | [7] 63.5% | [8] 50.2%

C=C(C)[C@@H]1CC[C@]2(COP(=O)(OCC)OCC)CC[C@]3(C)[C@H](CC[C@@H]4[C@@](C)(CCCN)[C@H](C(=C)C)CC[C@]43C)[C@@H]12
inactive: [1] 19% | [3] 14.3% | [4] 12.4% | [7] 10.7% | [8] 16.8%
active: [2] -8.75% | [5] 6.11% | [6] -31.4% | [9] 5.69%

CN1CCCN(Cc2ccc(C(=O)Nc3cccc(Nc4ccc5cc(O)ccc5n4)c3)cc2C(F)(F)F)CC1
inactive: [1] 88.7% | [2] 98% | [3] 37.9% | [8] 25.8%
active: [4] -25.8% | [5] -22.8% | [6] 3.55% | [7] -15.1% | [9] 5.76%

Cc1ccc(-c2nc3ccc(C(=O)N=Nc4c(O)[nH]c5ccc([N+](=O)[O-])cc45)cc3[nH]2)cc1
inactive: [1] 51.8% | [2] 98.7% | [3] 62.6% | [4] 42.2% | [5] 65.9% | [6] 12.7% | [7] 54% | [8] 104% | [9] 59%

Nc1n[nH]c2cccc(C#Cc3cccc(NC(=O)Nc4cc(C(F)(F)F)cc(C(F)(F)F)c4)c3)c12
active: [1] -11.3% | [2] -66.8% | [3] -76.7% | [4] -75.7% | [5] -37.2% | [6] 2.34% | [7] -95.3% | [8] -61.5% | [9] -59.7%

CC(=C(c1ccc(OCCCN(C)C)cc1)c1ccc(OCCCN(C)C)cc1)c1ccccc1
active: [1] -84.9% | [2] -69% | [3] -98.1% | [4] -44.9% | [5] -82.2% | [6] -10.4% | [7] -94.8% | [8] -93% | [9] -93.9%

Cc1cc(C)nc(/N=C(\N)Nc2ccc(S(=O)(=O)Nc3nc(C)cc(C)n3)cc2)n1
inactive: [1] 100% | [2] 117% | [3] 109% | [4] 109% | [5] 95.1% | [6] 110% | [7] 113% | [8] 111% | [9] 106%

O=C(CSc1nnc(-c2ccc3nc(-c4ccccc4)[nH]c3c2)o1)Nc1ccc(Br)cc1
inactive: [1] 62.8% | [2] 95.9% | [3] 63.4% | [5] 28.4% | [6] 19.1% | [7] 90.2% | [8] 53.9% | [9] 83.2%
active: [4] 2.94%

O=C(CNc1nc(-c2ccccc2)cs1)Nc1ccc(Cl)cc1
active: [1] -34.6% | [2] -54.5% | [3] -58.5% | [4] -68.5% | [5] -85.5% | [6] -41.2% | [7] -94.6% | [8] -83.8% | [9] -81.2%

Cc1ccc(-c2ccc(SCC(=O)Nc3ccc(Cl)c(C(F)(F)F)c3)nn2)cc1
active: [3] -18.8% | [9] -31%
inactive: [1] 26.2% | [2] 25.4% | [4] 24.2% | [5] 15.9% | [6] 10.3% | [7] 12.9% | [8] 24.7%

O=C1Nc2ccc(F)cc2/C1=C/c1cccc(OCc2ccccc2)c1
inactive: [1] 13.8% | [2] 23% | [6] 10.1% | [7] 45.8% | [8] 19%
active: [3] 5.74% | [4] 8.79% | [5] 3.46% | [9] -22.3%

COc1ccc(-c2ccc(SCC(=O)Nc3ccc(C#N)cc3)nn2)cc1
inactive: [1] 79.5% | [2] 88.6% | [3] 98.8% | [4] 102% | [5] 88.8% | [6] 87% | [7] 104% | [8] 99.9% | [9] 88.1%

C=C(c1ccc(OC)c(N)c1)c1cc(C)nc2ccccc12
inactive: [1] 62.6% | [2] 64.8% | [4] 18.4% | [7] 11.4% | [8] 10.5%
active: [3] -48.9% | [5] 9.03% | [6] 8.49% | [9] -16.3%

Nc1nc(Nc2ccc(Cl)cc2)nn1Cc1cccc(Br)c1
inactive: [1] 19.3% | [2] 34.2% | [3] 36.7% | [4] 61.9% | [5] 18.2% | [6] 35.2% | [8] 16.7% | [9] 28.1%
active: [7] 5.71%

O=C1Nc2cc(-c3ccc(NC(=O)c4cccs4)cc3)ccc2/C1=C/c1ccc[nH]1
inactive: [1] 22.2% | [2] 91.7% | [3] 102% | [4] 60.3% | [6] 53.3% | [7] 79.5% | [8] 39.3%
active: [5] -12.7% | [9] -19.7%

Cc1ccc2nc3c(nc2c1)c1cc(I)ccc1n3CCN(C)C
inactive: [1] 44.8% | [2] 60.2% | [3] 13.7% | [4] 15.9% | [8] 21.1%
active: [5] -4.43% | [6] 9.81% | [7] -15.6% | [9] 5.08%

Cn1cc(-c2cc(N)n3nc(-c4c[nH]c5ccc(Br)cc45)cc3n2)c2cccnc21
active: [1] -75.7% | [2] -83.7% | [3] -77.7% | [4] -78.6% | [5] -78.5% | [6] -87.9% | [7] -97.8% | [8] -78.3% | [9] -92.1%

CCOC(=O)CNC(=O)CN(Cc1ccccc1)C(=O)[C@@]1(C)CCC[C@]2(C)[C@H]3C[C@H]4C(C(C)C)=C[C@]3(CC[C@H]21)[C@@H]1C(=O)OC(=O)[C@@H]14
inactive: [1] 67.4% | [2] 76.2% | [3] 78.5% | [4] 79.4% | [5] 30.7% | [6] 37.4% | [7] 69.6% | [8] 53% | [9] 48.9%
